This is a sample that favours compounds with a hit; in the whole collection about 3% have one here.
DRD3 agonist = activates the human D3 dopamine receptor | P35462 | D3R DiscoveRx beta-arrestin cells, luminescence, 90 min | max activation, % | 410,000 tested, 0.58% active | AID 652048; in the data active = max activation above about 30%
Target sequence (P35462 whole entry, looked up): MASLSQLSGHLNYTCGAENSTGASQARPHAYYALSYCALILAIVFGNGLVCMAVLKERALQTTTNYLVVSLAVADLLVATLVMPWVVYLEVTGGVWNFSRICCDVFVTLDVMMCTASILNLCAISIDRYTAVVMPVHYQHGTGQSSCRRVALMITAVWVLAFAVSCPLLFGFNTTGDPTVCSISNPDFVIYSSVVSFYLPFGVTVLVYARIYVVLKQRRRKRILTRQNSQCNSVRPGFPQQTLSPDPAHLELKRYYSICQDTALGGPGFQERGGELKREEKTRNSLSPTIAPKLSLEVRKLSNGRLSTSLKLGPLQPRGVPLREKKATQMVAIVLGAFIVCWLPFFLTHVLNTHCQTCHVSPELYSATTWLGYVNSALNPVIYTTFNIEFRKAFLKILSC
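Cells at 1500/well, incubated overnight, then treated with pinned compounds (dopamine as control) for 90 min at 37 degrees C. DiscoveRx reagent added for 30 - 60 minutes at room temperature; luminescence read.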
Glioma ERSR ind = inducers of ER stress response in human glioma cells; U87-MG GRP78 promoter luciferase reporter, 16 h; Potency, µM, usual class: activators; 420,000 tested, 0.02% active; AID 602332; also: series mostly up to about 76 µM; nearly all actives have a fitted effect of over 35% in size
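ERSR induction read as luciferase luminescence (Bright-Glo, 10 min at room temperature) in stably transfected human U87-MG glioma cells exposed to compounds for 16 h, using GRP78 as sensor.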
DRD3 antagonist = D3 dopamine receptor (human) antagonism; P35462; D3R cells, DiscoveRx beta-arrestin luminescence, antagonist mode; hits give low values; AID 652054; max response, negative = inhibition, %; 360,000 tested, 2.5% active; in the data active = max response below about -50%; inconclusive = no clear call, values can overlap the other calls
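Cells expressing the human receptor were seeded at 1500 cells/well, incubated overnight at 37 degrees C in 5% CO2, then exposed to library compounds with dopamine controls for 90 minutes at 37 degrees C before luminescent detection.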
Nrf2 activator = activates Nrf2 signaling. AREc32 ARE-luciferase reporter (MCF7-derived line), luminescence, 24 h. Potency, µM (top dose mostly 46.1 µM), actives largely listed as activators. 410,000 tested, 0.31% active. AID 624171; also: nearly all actives have a fitted effect of over 65% in size
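ARE activation measured as luciferase luminescence (Steady-Glo, 30 min RT) in AREc32_Fluc cells after 24 hr compound exposure at 37 deg C, 5% CO2; cells seeded overnight at 1000/well in OPTI-MEM, 5% FBS.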
Hits are given with their value; i = inactive; ? = inconclusive; nt = not tested or not shown; [ ] = dose if it differs, or a comment. Unless noted, calls follow the shape of the dose curve; as a rule, active = well fitted curve in the direction sought with a large enough effect; inconclusive = small, poorly fitted or top-dose-only effect, or another doubt; inactive = no such curve, though single readings can be large; an effect the other way counts as inactive or inconclusive.

SMILES | DRD3 agonist | Glioma ERSR ind | DRD3 antagonist | Nrf2 activator
Brc1ccc(-c2ccc(CNCc3ccccn3)o2)cc1 | i | i | -74 | i
O=C(NCC1CCCO1)NC1(C(F)(F)F)Oc2ccccc2O1 (centres undefined) | i | i | i | 16µM
c1ccc2c(c1)CCCN2 | nt | i | nt | nt
CCOC(=O)C1Nc2c(F)cc(C)cc2C2c3ccccc3CC12 (centres undefined) | i | i | -54 | 11µM
CCCC(=O)Nc1ccc2c(c1)nc(CCN1CCN(c3ccccn3)CC1)n2C | 57 | i | i | i
COc1cccc(C(C(=O)NC2CCCC2)N(Cc2ccco2)C(=O)c2ccco2)c1OC (centres undefined) | i | i | -65 | i
CC#CCC(C)[C@H](O)/C=C/[C@@H]1[C@H]2c3cccc(CCCC(=O)O)c3O[C@H]2C[C@H]1O (some centres undefined) | i | nt | nt | nt
COc1ccc(C(=O)C2CCCN(Cc3ccc(C#CCCO)cc3)C2)c(OC)c1 (centres undefined) | i | i | -116 | i
O=C(NCc1cccs1)C(=O)NCC(c1ccco1)N1CCN(c2ccccc2F)CC1 (centres undefined) | 72.9 | i | i | i
CCCc1cc(=O)[nH]c2nnc(SCCC(C)C)n12 | i | i | nt | i
Cc1ccc(OCC(O)CN2CCC(Cc3ccccc3)CC2)c(C)c1 (centres undefined) | i | i | -56.5 | i
C[C@H](NC(=O)c1nc[nH]c1C(=O)NCCCCCNC(=O)OC(C)(C)C)C(=O)OCc1ccccc1 | 65 | i | i | i
CCOC(=O)C1CCCN(C(=O)Cn2cnc3c2c(=O)n(C)c(=O)n3C)C1 (centres undefined) | 31.8 | i | i | i
Cc1onc(C(=O)NN)c1-c1csc(COc2ccc(Cl)cc2)n1 | 44 | i | i | i
CN(CCO)C(=O)c1cn(C2CCN(Cc3c(F)cccc3Cl)CC2)nn1 | nt | i | nt | nt
COc1ccc(-c2nc3cc(C)ccc3cc2CN(C(=O)c2cc(C)nn2C)C2CC2)cc1OC | nt | i | nt | nt
COC(=O)c1cc(Br)c(=O)n(Cc2ccco2)c1 | i | i | -52 | i
C#CCCCCCCCCCCCC(O)CC(O)COC(C)=O (centres undefined) | nt | i | nt | nt
CC(C)C[C@@H](NC(=O)[C@H](Cc1ccccc1)NC(=O)c1cnccn1)B(O)O | nt | i | nt | nt
NC(=O)CC(NC(=O)Cc1cccc2ccccc12)c1ccc(NC2CCCCCCC2)c([N+](=O)[O-])c1 (centres undefined) | i | i | -61 | i
O=C(NCCN1CCN(c2ccccc2)CC1)C1CCCN(S(=O)(=O)c2cnc[nH]2)C1 (centres undefined) | i | i | -63 | i
Cc1ccc([N+](=O)[O-])cc1NC(=O)CCCOc1ccccc1 | i | i | -64 | i
Cc1ccc(C2/C(=C(\O)c3c(C)nc4ccccn34)C(=O)C(=O)N2CCN(C)C)o1 (centres undefined) | 43.0 | i | i | i
O=C(CCN1CCCCC1)c1ccc2c(c1)OCO2 | i | i | -65 | ?
CCN(CC)C(=O)C1CCCN(Cc2ccccc2)C1 (centres undefined) | i | i | i | i
SMILES | DRD3 agonist | Glioma ERSR ind | DRD3 antagonist | Nrf2 activator
CCc1ccc(NC(=S)NC2CC3CCCC(C2)N3Cc2ccccc2)cc1 (centres undefined) | i | i | -109 | i
c1ccc(CCn2nnnc2C(c2cccs2)N2CCN(Cc3ccc4c(c3)OCO4)CC2)cc1 (centres undefined) | i | i | -67 | i
COC(=O)c1sc2ccccc2c1S(=O)(=O)N1CCN(c2ccc(C(C)=O)cc2)CC1 | i | i | nt | i
Cc1ccc(OCC(O)CN2CCOCC2)cc1C (centres undefined) | i | i | i | i
COc1ccc(Br)cc1CN1CCN(C(=O)c2cccc(F)c2)CC1 | i | i | i | i
O=C1O/C(=C\c2ccccc2)c2ccccc21 | i | i | i | i
O=C(c1ccccc1)N1CCN(Cc2ccccc2Br)CC1 | i | i | -62 | i
O=C(NC1CCCCC1)Sc1ccc(Cl)cc1 | i | i | -91 | i
Cc1ccc(S(=O)(=O)N2CCOCC2)cc1NC(=O)CNCc1ccccn1 | 52 | i | i | i
Nc1ccc2oc(=O)ccc2c1I | nt | i | nt | nt
CCOc1cc2c(c3c1C(c1ccccc1)N(S(=O)(=O)c1ccc(C)cc1)C3)C(=O)C=CC2=O (centres undefined) | i | i | -115 | ?
O=C(Nc1nc(NC(=O)c2ccco2)n(-c2ccccc2)n1)c1ccccc1 | 39 | ? | i | i
CCC1CN(CCNC(=O)c2ccc(C#CC(C)(C)O)cc2)Cc2cc(OC)ccc2O1 (centres undefined) | nt | i | nt | nt
COC(=O)[C@@H]1CCCN1Cc1ccc2c(c1)CN(Cc1cccn1-c1ccc(Cl)cn1)CCO2 | nt | i | nt | nt
Cc1ccc(CN2CCN(C(=O)c3ccco3)CC2)cc1 | 30.7 | i | i | i
CC(=O)c1ccc(-c2ccc(C(=O)Nc3nc(-c4ccccn4)cs3)o2)cc1 | i | i | i | i
COc1cc(CCC(C)NCc2ccccc2)ccc1O (centres undefined) | 31.7 | i | i | i
CC(=O)c1cccc(NC(=O)Nc2cccs2)c1 | i | i | -51 | i
Cc1cccc(OCCNC(=O)c2cncc(Br)c2)c1 | i | i | i | i
CCOC(=O)C1=C(CNCc2ccc(C)cc2)NC(=O)NC1c1cc(C)ccc1C (centres undefined) | i | i | i | i
CC(C)C[C@H](NC(=O)c1[nH]cnc1C(=O)N[C@@H](C)C(=O)OCc1ccccc1)C(=O)OCc1ccccc1 | i | ? | i | i
COc1ccc(CN2C(=O)C(C)Nc3ncnc(N4CCN(c5ccccc5)CC4)c32)cc1 (centres undefined) | i | i | -70 | i
Cc1nnc(NC(=O)c2cccc(S(=O)(=O)N3CC(c4ccccc4)CC3=O)c2)s1 (centres undefined) | 67.7 | i | i | i
CC(=O)Nc1ccc(-c2ccnc3c2CC(C)(C(=O)NCCc2ccccc2)O3)cc1 (centres undefined) | i | i | -115 | i
CCn1nc([N+](=O)[O-])c(C(C#N)c2nc3cc(C(F)(F)F)ccc3s2)c(Cl)c1=O (centres undefined) | i | ? | i | i
SMILES | DRD3 agonist | Glioma ERSR ind | DRD3 antagonist | Nrf2 activator
O=C(c1cc(-c2ccccc2)on1)N1CCCc2ccccc21 | i | i | i | i
CC(=O)c1ccc2c(c1)N(Cc1ccc3ccccc3c1)C(=O)C(C)S2 (centres undefined) | i | i | -75 | i
COc1ccccc1CNC(=O)COC(=O)c1cc(-c2ccco2)nc2ccccc12 | i | i | i | ?
CC1(C(=O)O)CCC2(C)CCC3(C)C(=CC(=O)[C@@H]4C5(C)CC[C@H](O[C@H]6O[C@H](C(=O)O)C(O)C(O)[C@H]6O[C@@H]6O[C@H](C(=O)O)C(O)C(O)C6O)C(C)(C)[C@@H]5CCC43C)[C@@H]2C1 (some centres undefined) | nt | i | nt | nt
CCOc1ccc(OCC(O)CN2CCc3ccccc3C2)cc1 (centres undefined) | i | i | -98 | i
O=C(NC1CC2CCC(C1)N2Cc1ccco1)c1ccccc1 (centres undefined) | i | i | -69 | i
O=C(C1=C[C@@H](c2ccc(C(F)(F)F)cc2)C[C@@H](OCc2ccc(CO)cc2)O1)N1CCN(Cc2ccc3c(c2)OCO3)CC1 | i | i | ? | i
CCc1ccc(C(=O)c2cn(CC(=O)Nc3ccc(F)cc3)c3ccc(OC)cc3c2=O)cc1 | i | i | nt | i
COc1ccccc1NC(=S)NNC(=O)c1nn(C)c(C)c1Cl | i | i | -69 | i
CCc1cc[n+](CC(=O)c2ccc(F)cc2)cc1C(=O)O | nt | i | nt | nt
O=C(N[C@@H](Cc1ccccc1)C(=O)N[C@@H](Cc1ccccc1)C(=O)O)OCc1ccccc1 | i | i | i | i
C[C@@H](Cc1cccc(C(F)(F)F)c1)NCCOC(=O)c1ccccc1 | nt | i | nt | nt
CN(C)CCCNc1oc(-c2ccccc2Cl)nc1S(=O)(=O)c1ccccc1 | i | i | -72.4 | i
Cc1ccc(CN2CCN(c3ccccc3)CC2)o1 | i | i | ? | i

Screens: PubChem, National Center for Advancing Translational Sciences (NCATS)
